# Inconclusive results are not listed. Entries that show only a call come without a potency. Active and inactive are the calls of the source. Calls follow the shape of the dose curve; as a rule, active = well fitted cell-killing curve with a large enough effect in the repeat runs; inconclusive = weak or mixed curves, or effect the other way; inactive = flat fitted curve, though single readings scatter.
# Key:
# [1] = cAMP Responsive Elements (CRE) small molecule antagonists, cell-based qHTS assay: qHTS cell viability counter screen (AID 2060913); settings: CRE-bla HEK293T viability, CellTiter-Glo luminescence, 5 h; series mostly up to 92.4 µM; also: nearly all actives have a fitted effect of over 40% in size
# Method in brief: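 CRE-bla HEK293T cells (2,000/well, 18 h) given compound plus NKH477 0.25 uM final for 3 h at 37C; viability counter-screen by CellTiter-Glo luminescence in same wells after 30 min.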
# [2] = cAMP Responsive Elements (CRE) small molecule agonists, cell-based qHTS assay: qHTS cell viability counter screen (AID 2060914); settings: CRE-bla HEK293T viability, CellTiter-Glo luminescence, 5 h; series mostly up to 92.4 µM;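 also: viability read after 3 h of compound exposure; nearly all actives have a fitted effect of over 50% in size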
# Method in brief: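 Cells are seeded and incubated 18 h, treated with compounds in DMSO for 3 h, read for the bla reporter, then given CellTiter-Glo; luminescence is measured after 30 min at room temperature.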
Compound,Potency [1],Potency [2]
CC1CCC(=O)O1 (stereo not given),inactive,inactive
O=NN1CCCCCCC1,inactive,inactive
Nc1cccc(Cl)c1,inactive,inactive
C#CC(O)(C=CCl)CC (stereo not given),inactive,inactive
C1=CCC=C1,inactive,inactive
S=C(SSC(=S)N1CCCCC1)N1CCCCC1,inactive,inactive
CCC#N,inactive,inactive
O=P(O)(O)CCCl,inactive,inactive
NCCOS(=O)(=O)O,inactive,inactive
COCC(=O)N(c1c(C)cccc1C)N1CCOC1=O,inactive,inactive
c1nc[nH]n1,inactive,inactive
COP(N)(=S)OC,inactive,inactive
Nc1ccccc1-c1ccccc1,inactive,inactive
[O-][Cl+]O,inactive,inactive
O=C(O)c1ccccc1O,inactive,inactive
Cc1nc2ccccc2c(=O)n1-c1ccccc1Cl,inactive,inactive
O=S(=O)(c1ccccc1)c1ccccc1,inactive,inactive
Nc1ccc(Cl)cc1N,inactive,inactive
CC(C)COC(=O)c1ccccc1C(=O)OCC(C)C,inactive,inactive
O=C1CN2CCOC2(c2ccccc2Cl)c2cc(Cl)ccc2N1 (stereo not given),inactive,inactive
CCOc1cccc(C2(N3CCN(c4ccccc4)CC3)CCC(C)CC2)c1 (stereo not given),inactive,inactive
N#Cc1ccccc1N,inactive,inactive
Cc1cc(C)c(C(=O)P(=O)(C(=O)c2c(C)cc(C)cc2C)c2ccccc2)c(C)c1,inactive,inactive
NNC(=O)c1ccccc1,inactive,inactive
O=C1OC(CCN2CCCCC2)OC1(c1ccccc1)c1ccccc1 (stereo not given),inactive,inactive

# Source: PubChem BioAssay (Tox21)
